Assay results taken from the supplement of paper PMC7411054.

Columns and labels:
Test in all cases: phenotypically active (imaging signature differs from DMSO and reproducible) at any of 0.3-9 uM (binary (1 = active, 0 = inactive)); higher = active
Details in all cases: treatment time: 24 h
A549-ACTB-RAB5A = tested on: A549-ACTB-RAB5A
How it was run: (§1)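 Fifteen reporter lines derived from A549, HepG2 and WPMY1 cells by gene editing, carrying BFP for segmentation plus GFP and RFP/FusionRed markers, were exposed to 0.3, 1, 3 or 9 µM for 24 h in four wells each and imaged live. Live-cell features from each well were normalised to solvent control wells. A well set counted as deviating when ≥3 of 4 wells lay beyond the 95th percentile of control Euclidean distances, and as reproducible when the median replicate Pearson correlation exceeded the 95th percentile of non-replicates. Phenotypic activity was assigned only when both criteria were met.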

A549-CANX-COX4 = tested on: A549-CANX-COX4
How it was run: as §1

A549-GM130-SQSTM1 = tested on: A549-GM130-SQSTM1
How it was run: as §1

A549-TP53BP1-CLTA = tested on: A549-TP53BP1-CLTA
How it was run: as §1

A549-TUBA1B-RELA = tested on: A549-TUBA1B-RELA
How it was run: as §1

HepG2-ACTB-RAB5A = tested on: HepG2-ACTB-RAB5A
How it was run: as §1

HepG2-CANX-COX4 = tested on: HepG2-CANX-COX4
How it was run: as §1

HepG2-GM130-SQSTM1 = tested on: HepG2-GM130-SQSTM1
How it was run: as §1

HepG2-TP53BP1-CLTA = tested on: HepG2-TP53BP1-CLTA
How it was run: as §1

HepG2-TUBA1B-RELA = tested on: HepG2-TUBA1B-RELA
How it was run: as §1

WPMY1-ACTB-RAB5A = tested on: WPMY1-ACTB-RAB5A
How it was run: as §1

WPMY1-CANX-COX4 = tested on: WPMY1-CANX-COX4
How it was run: as §1

WPMY1-GM130-SQSTM1 = tested on: WPMY1-GM130-SQSTM1
How it was run: as §1

WPMY1-TP53BP1-CLTA = tested on: WPMY1-TP53BP1-CLTA
How it was run: as §1

WPMY1-TUBA1B-RELA = tested on: WPMY1-TUBA1B-RELA
How it was run: as §1

Measured: phenotypically active

CN(C(=O)CCCOc1ccc2[nH]c(=O)ccc2c1)C1CCCCC1 [Cilostamide]
inactive: A549-ACTB-RAB5A 0 | A549-CANX-COX4 0 | A549-GM130-SQSTM1 0 | A549-TP53BP1-CLTA 0 | A549-TUBA1B-RELA 0 | HepG2-ACTB-RAB5A 0 | HepG2-CANX-COX4 0 | HepG2-GM130-SQSTM1 0 | HepG2-TP53BP1-CLTA 0 | HepG2-TUBA1B-RELA 0 | WPMY1-ACTB-RAB5A 0 | WPMY1-CANX-COX4 0 | WPMY1-GM130-SQSTM1 0 | WPMY1-TP53BP1-CLTA 0 | WPMY1-TUBA1B-RELA 0

N[C@@H](CSC(c1ccccc1)(c1ccccc1)c1ccccc1)C(=O)O [S-Trityl-L-cysteine]
inactive: A549-ACTB-RAB5A 0 | A549-CANX-COX4 0 | A549-GM130-SQSTM1 0 | A549-TP53BP1-CLTA 0 | A549-TUBA1B-RELA 0 | HepG2-ACTB-RAB5A 0 | HepG2-CANX-COX4 0 | HepG2-GM130-SQSTM1 0 | HepG2-TP53BP1-CLTA 0 | HepG2-TUBA1B-RELA 0 | WPMY1-ACTB-RAB5A 0 | WPMY1-CANX-COX4 0 | WPMY1-GM130-SQSTM1 0 | WPMY1-TP53BP1-CLTA 0 | WPMY1-TUBA1B-RELA 0

C=C1C[C@]23C[C@@]1(O)CC[C@H]2[C@@]12C=C[C@H](O)[C@](C)(C(=O)O1)[C@H]2[C@@H]3C(=O)O [Gibberellic acid]
inactive: A549-ACTB-RAB5A 0 | A549-CANX-COX4 0 | A549-GM130-SQSTM1 0 | A549-TP53BP1-CLTA 0 | A549-TUBA1B-RELA 0 | HepG2-ACTB-RAB5A 0 | HepG2-CANX-COX4 0 | HepG2-GM130-SQSTM1 0 | HepG2-TP53BP1-CLTA 0 | HepG2-TUBA1B-RELA 0 | WPMY1-ACTB-RAB5A 0 | WPMY1-CANX-COX4 0 | WPMY1-GM130-SQSTM1 0 | WPMY1-TP53BP1-CLTA 0 | WPMY1-TUBA1B-RELA 0

CNCC[C@@H](Oc1ccccc1C)c1ccccc1 [atomoxetine]
inactive: A549-ACTB-RAB5A 0 | A549-CANX-COX4 0 | A549-GM130-SQSTM1 0 | A549-TP53BP1-CLTA 0 | A549-TUBA1B-RELA 0 | HepG2-ACTB-RAB5A 0 | HepG2-CANX-COX4 0 | HepG2-GM130-SQSTM1 0 | HepG2-TP53BP1-CLTA 0 | HepG2-TUBA1B-RELA 0 | WPMY1-ACTB-RAB5A 0 | WPMY1-CANX-COX4 0 | WPMY1-GM130-SQSTM1 0 | WPMY1-TP53BP1-CLTA 0 | WPMY1-TUBA1B-RELA 0

OC[C@H]1NC[C@H](O)[C@@H](O)[C@@H]1O [1-Deoxynojirimycin]
inactive: A549-ACTB-RAB5A 0 | A549-CANX-COX4 0 | A549-GM130-SQSTM1 0 | A549-TP53BP1-CLTA 0 | A549-TUBA1B-RELA 0 | HepG2-ACTB-RAB5A 0 | HepG2-CANX-COX4 0 | HepG2-GM130-SQSTM1 0 | HepG2-TP53BP1-CLTA 0 | HepG2-TUBA1B-RELA 0 | WPMY1-ACTB-RAB5A 0 | WPMY1-CANX-COX4 0 | WPMY1-GM130-SQSTM1 0 | WPMY1-TP53BP1-CLTA 0 | WPMY1-TUBA1B-RELA 0

Cc1ccccc1Sc1ccc(/C=C2/SC(=S)NC2=O)cc1[N+](=O)[O-]
inactive: A549-ACTB-RAB5A 0 | A549-CANX-COX4 0 | A549-GM130-SQSTM1 0 | A549-TP53BP1-CLTA 0 | A549-TUBA1B-RELA 0 | HepG2-ACTB-RAB5A 0 | HepG2-CANX-COX4 0 | HepG2-GM130-SQSTM1 0 | HepG2-TP53BP1-CLTA 0 | HepG2-TUBA1B-RELA 0 | WPMY1-ACTB-RAB5A 0 | WPMY1-CANX-COX4 0 | WPMY1-GM130-SQSTM1 0 | WPMY1-TP53BP1-CLTA 0 | WPMY1-TUBA1B-RELA 0

CN1C(CSCC(F)(F)F)Nc2cc(Cl)c(S(N)(=O)=O)cc2S1(=O)=O (stereo not given) [polythiazide]
inactive: A549-ACTB-RAB5A 0 | A549-CANX-COX4 0 | A549-GM130-SQSTM1 0 | A549-TP53BP1-CLTA 0 | A549-TUBA1B-RELA 0 | HepG2-ACTB-RAB5A 0 | HepG2-CANX-COX4 0 | HepG2-GM130-SQSTM1 0 | HepG2-TP53BP1-CLTA 0 | HepG2-TUBA1B-RELA 0 | WPMY1-ACTB-RAB5A 0 | WPMY1-CANX-COX4 0 | WPMY1-GM130-SQSTM1 0 | WPMY1-TP53BP1-CLTA 0 | WPMY1-TUBA1B-RELA 0

NC(=O)c1cn(Cc2c(F)cccc2F)nn1 [rufinamide]
inactive: A549-ACTB-RAB5A 0 | A549-CANX-COX4 0 | A549-GM130-SQSTM1 0 | A549-TP53BP1-CLTA 0 | A549-TUBA1B-RELA 0 | HepG2-ACTB-RAB5A 0 | HepG2-CANX-COX4 0 | HepG2-GM130-SQSTM1 0 | HepG2-TP53BP1-CLTA 0 | HepG2-TUBA1B-RELA 0 | WPMY1-ACTB-RAB5A 0 | WPMY1-CANX-COX4 0 | WPMY1-GM130-SQSTM1 0 | WPMY1-TP53BP1-CLTA 0 | WPMY1-TUBA1B-RELA 0

CNC(=O)COC(=O)NCCC1CCN(c2cccc(C)n2)CC1
inactive: A549-ACTB-RAB5A 0 | A549-CANX-COX4 0 | A549-GM130-SQSTM1 0 | A549-TP53BP1-CLTA 0 | A549-TUBA1B-RELA 0 | HepG2-ACTB-RAB5A 0 | HepG2-CANX-COX4 0 | HepG2-GM130-SQSTM1 0 | HepG2-TP53BP1-CLTA 0 | HepG2-TUBA1B-RELA 0 | WPMY1-ACTB-RAB5A 0 | WPMY1-CANX-COX4 0 | WPMY1-GM130-SQSTM1 0 | WPMY1-TP53BP1-CLTA 0 | WPMY1-TUBA1B-RELA 0

CNNCc1ccc(C(=O)NC(C)C)cc1 [procarbazine]
inactive: A549-ACTB-RAB5A 0 | A549-CANX-COX4 0 | A549-GM130-SQSTM1 0 | A549-TP53BP1-CLTA 0 | A549-TUBA1B-RELA 0 | HepG2-ACTB-RAB5A 0 | HepG2-CANX-COX4 0 | HepG2-GM130-SQSTM1 0 | HepG2-TP53BP1-CLTA 0 | HepG2-TUBA1B-RELA 0 | WPMY1-ACTB-RAB5A 0 | WPMY1-CANX-COX4 0 | WPMY1-GM130-SQSTM1 0 | WPMY1-TP53BP1-CLTA 0 | WPMY1-TUBA1B-RELA 0

C=C(C)[C@@H]1CC[C@]2(CO)CC[C@]3(C)[C@H](CC[C@@H]4[C@@]5(C)CC[C@H](O)C(C)(C)[C@@H]5CC[C@]43C)[C@@H]12 [Betulin]
inactive: A549-ACTB-RAB5A 0 | A549-CANX-COX4 0 | A549-GM130-SQSTM1 0 | A549-TP53BP1-CLTA 0 | A549-TUBA1B-RELA 0 | HepG2-ACTB-RAB5A 0 | HepG2-CANX-COX4 0 | HepG2-GM130-SQSTM1 0 | HepG2-TP53BP1-CLTA 0 | HepG2-TUBA1B-RELA 0 | WPMY1-ACTB-RAB5A 0 | WPMY1-CANX-COX4 0 | WPMY1-GM130-SQSTM1 0 | WPMY1-TP53BP1-CLTA 0 | WPMY1-TUBA1B-RELA 0

CCC1(C)OC(=O)N(C)C1=O (stereo not given) [paramethadione]
inactive: A549-ACTB-RAB5A 0 | A549-CANX-COX4 0 | A549-GM130-SQSTM1 0 | A549-TP53BP1-CLTA 0 | A549-TUBA1B-RELA 0 | HepG2-ACTB-RAB5A 0 | HepG2-CANX-COX4 0 | HepG2-GM130-SQSTM1 0 | HepG2-TP53BP1-CLTA 0 | HepG2-TUBA1B-RELA 0 | WPMY1-ACTB-RAB5A 0 | WPMY1-CANX-COX4 0 | WPMY1-GM130-SQSTM1 0 | WPMY1-TP53BP1-CLTA 0 | WPMY1-TUBA1B-RELA 0
